Shn3 inh set2 = reduces Shn3 3'UTR luciferase signal in osteoblasts; Clone20 osteoblast Shn3 3'UTR firefly luciferase, 24 h; inhibition, % at 12.5 µM; 360,000 compounds, 0.52% hits; AID 588674;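 active means mean inhibition of at least 75% with every replicate also reaching 75%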;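 further: 0% = median of neutral control wells and 100% = pilot-screen positive control compound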
Gli-Sufu antag = blocks Gli-Sufu signaling in a luciferase reporter; Sufu-KO-LIGHT fibroblasts, Gli luciferase reporter luminescence; inhibition, % at 5 µM; 340,000 compounds, 0.74% hits;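 active means inhibition above about 55%, limit read from the data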;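 further: 0% = DMSO-treated cells and 100% = wells with medium but no cells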
Jurkat NFkB inh = inhibitors of the PMA/ionomycin-induced NF-kB reporter in Jurkat cells; PMA/ionomycin-induced NF-kB luciferase reporter, luminescence; inhibition, % at 4 µM; 330,000 compounds, 0.53% hits; in the data active means inhibition above about 50%
Mdm2 MdmX PPI = disrupts the human Mdm2-MdmX interaction | 330,000 compounds, 3% hits | O15151+Q00987 | SaOS-2 split-luciferase Mdm2/MdmX complementation, luminescence | AID 485346 | inhibition, % at 8 µM;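 active means inhibition of at least 50% at 8 µM in the primary screen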
697 NFkB inh = inhibitors of the PMA/ionomycin-induced NF-kB reporter in 697 B cells; 697 B-cell NF-kB luciferase reporter, 16 h; inhibition, % at 4 µM; 330,000 compounds, 0.33% hits; AID 435022; in the data active means inhibition above about 35%
Gli antag conf = confirmation of Gli-SUFU pathway antagonists; shares compounds with Gli-Sufu antag; inhibition, % at 5 µM; Sufu-KO-LIGHT cells, Gli luciferase reporter, luminescence; 2,500 compounds, 40% hits;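 active means mean inhibition at 5 µM reaching about 45%, limit read from the data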;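 further: plate controls were DMSO-treated cells for no effect and wells lacking cells for full effect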
Gli cytotox = counter-screen for Gli-SUFU antagonists: cytotoxicity | shares compounds with Gli-Sufu antag | Sufu-KO-LIGHT cells cytotoxicity, ATP luminescence | cytotoxicity, % at 5 µM | 2,500 compounds, 32% hits;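 active means mean cytotoxicity at 5 µM above about 25%, limit read from the data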;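 further: cells exposed to compound overnight for roughly 16 to 18 hours; plate controls were DMSO wells with cells for no effect and medium without cells for full effect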
Wnt3a counter = counter-screen for Gli-SUFU antagonists: Wnt3a reporter inhibition. AID 651995. inhibition, % at 6.25 µM. Wnt-LIGHT cells, Wnt3a-driven luciferase reporter, luminescence. 2,500 compounds, 20% hits. shares compounds with Gli-Sufu antag;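 active means mean inhibition above about 25%, limit read from the data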
Starred values were filed as active, the others as inactive; . = not tested or not shown. Rows were chosen to be rich in hits. Some 3.8% of all compounds tested hit in one or more screens of this group.

SMILES	Shn3 inh set2	Gli-Sufu antag	Jurkat NFkB inh	Mdm2 MdmX PPI	697 NFkB inh	Gli antag conf	Gli cytotox	Wnt3a counter
COc1cccc(CNC(=O)CCC2CCCN(c3cc(C)nc(N4CCCC4)n3)C2)c1 (stereo not given)	17	22	4	5	-11	.	.	.
C[n+]1c2n(c3ccccc31)N=C(c1ccccc1)CS2	20	60*	0	14	-29	72*	28*	-13
Cc1ccc(OCCn2ccnc2)c(C)c1	-7	-3	-13	11	2	.	.	.
CCOC(=O)CSc1nc2ccc(C)cc2cc1C#N	-126	-4	-147	-157	-110	.	.	.
CCCCC1(CC(=O)OCC)C(=O)N(c2ccccc2)N(c2ccccc2)C1=O	13	3	-8	13	-30	.	.	.
COc1ccc(CNC(=O)c2sc(=O)n(Cc3ccccc3OC)c2C)cc1	5	.	.	.	.	.	.	.
CN1/C(=C\C(=O)c2cncc(Br)c2)C(C)(C)c2ccccc21	73	66*	10	28	-46	69*	37*	15
COc1ccccc1OCCn1c(SCC(=O)O)nc2ccccc21	7	-1	7	18	-6	.	.	.
c1ccc2c(-c3[nH]ncc3CNCCCn3ncc4ccccc43)cccc2c1	90*	58*	8	21	7	23	8	-10
Cc1sc2ncnc(N3CCN(S(=O)(=O)c4ccc(C(C)(C)C)cc4)CC3)c2c1C	73	55	-4	33	0	61*	25*	16
CC(C)Sc1nc(-c2ccccc2)cc(=O)[nH]1	-14	69*	18	13	11	22	4	3
Cc1ccc(-c2nc(SC(C)C(=O)c3c(N)n(C)c(=O)n(C)c3=O)n[nH]2)cc1 (stereo not given)	0	-3	-12	-2	20	.	.	.
O=C(O)CCCCCN1C(=O)C2CCCCC2C1=O (stereo not given)	-13	70*	-15	13	13	19	3	-18
O=S(=O)(c1ccc(F)cc1)N1CCC2(CC1)OCCN2S(=O)(=O)c1cccs1	18	0	7	18	14	.	.	.
CC(C)(C)CN1CCNC[C@H]1Cc1ccc(O)cc1	4	-7	-6	-3	-3	.	.	.
CCn1c(O)c(/C=C2\C=Nc3ccccc32)sc1=O	-75	-14	-113	-220	-148	.	.	.
N#Cc1ccc(OCC(=O)OCC(=O)Nc2sccc2C(N)=O)cc1	1	53	1	-22	19	14	30*	3
Cn1c(=O)c2c(nc(NCc3ccc4c(c3)OCO4)n2Cc2ccccc2)n(C)c1=O	60	64*	10	14	2	62*	32*	8
CCc1ccc2nc(N3C(=O)c4oc5ccccc5c(=O)c4C3c3ccc(OC)c(OC)c3)sc2c1 (stereo not given)	.	.	6	-13	7	.	.	.
Cn1c(SCC(=O)Nc2ccc(Br)cc2)nc(O)cc1=O	21	2	2	-16	6	.	.	.
O=C(Cc1ccc(Cl)cc1)NNC(=O)C(=O)NC1CCCCC1	-15	2	-1	0	10	.	.	.
COc1ccc(-c2nnc3sc(-c4ccccn4)nn23)cc1	.	.	-23	-5	-29	.	.	.
Cc1ccc(NC(=O)Cn2nc(-c3ccccc3Cl)ccc2=O)c(Br)c1	-1	57*	2	-36	-7	14	20	-7
COc1ccc(CN(C)C(=O)c2ccc(OCC(=O)Nc3cccc(C(F)(F)F)c3)c(OC)c2)c(OC)c1	-22	10	34	13	-28	.	.	.
CC(c1ccc(F)cc1)n1cc(C(=O)NCCN(C)C)nn1 (stereo not given)	-11	57*	-31	-7	-35	29	21	6
SMILES	Shn3 inh set2	Gli-Sufu antag	Jurkat NFkB inh	Mdm2 MdmX PPI	697 NFkB inh	Gli antag conf	Gli cytotox	Wnt3a counter
C/C(=N/NC(=O)c1nnn(-c2nonc2N)c1-c1ccccc1)c1ccc2c(c1)OCO2	12	51	-6	-7	7	24	2	4
Cc1ccc(C)c(-c2cc(C(=O)N/N=C/c3cccnc3)c3ccccc3n2)c1	-3	52	14	14	13	19	7	-40
S=C(NCCc1ccccc1)Nc1cccc2cnccc12	89*	51	48	14	33	58*	18	34*
O=C(O)c1ccc(N/N=C/c2ccc(OC(=O)c3ccccc3Cl)cc2)cc1	-17	61*	17	-28	-14	64*	7	79*
CCc1nc(N2CCN(C(=O)CCCl)CC2)c2c3c(sc2n1)CCCC3	11	.	.	.	.	.	.	.
CCOc1ccc2nc(NC(=O)CSc3nnnn3C3CCCCC3)sc2c1	-5	71*	7	25	11	6	11	-84
CC(=O)N1CCc2cc(S(=O)(=O)CCC(=O)N(C)Cc3ccco3)ccc21	-7	1	-2	18	2	.	.	.
O=C(CCN(NC(=O)c1ccccc1)C1=NS(=O)(=O)c2ccccc21)NC1CCCCC1	32	-5	-7	6	12	.	.	.
CCN(CC)S(=O)(=O)c1ccc(S(=O)(=O)Nc2c(C)nn(C)c2C)cc1	85	65*	32	5	-60	54*	18	25*
CN1CCCN(C(=O)C2CCC(C(=O)N3CCCN(C)CC3)CC2)CC1 (stereo not given)	-8	50	-16	8	-16	8	-11	13
Cc1ccc(C)[n+](CC(=O)c2ccc(-c3ccccc3)cc2)c1	66	56*	19	-9	-9	36	16	-21
O=C(C1CC1)N1CCN(c2ccc([N+](=O)[O-])cc2)CC1	15	53	0	20	4	23	11	1
c1ccc(CNc2cncnc2)cc1	-15	1	-5	3	-5	.	.	.
COc1ccccc1N1CCN(CC(O)c2c(C)[nH]c3ccccc23)CC1 (stereo not given)	7	61*	-4	15	16	20	21	-29
CCOc1ccc(OCCC(=O)N(CCOC)c2c(N)n(Cc3ccccc3)c(=O)[nH]c2=O)cc1	55	-6	.	.	.	.	.	.
COc1cccc(CN(C)C(=O)c2cccc(S(=O)(=O)N3CCN(c4ccc(F)cc4)CC3)c2)c1OC	82	51	14	34	-44	50*	33*	-12
Cc1cc(=O)n2nc(N3CCCC(C(=O)NCCCN4CC(C)CC(C)C4)C3)sc2n1 (stereo not given)	-45	60*	-4	3	0	22	12	-5

Compound activity as filed in PubChem BioAssay.
